Measurements as given in PubChem BioAssay (NCATS).
Records with an inconclusive call do not appear. Values without a mark were called inactive. The source made the active and inactive calls. The call rests on the fitted dose curve; in most records, active means well fitted cell-killing curve with a large enough effect; inconclusive means small, poorly fitted or top-dose-only effect, or effect the other way; inactive means flat fitted curve, though single readings scatter.

Assay: S16 Schwann cell viability assay (CellTiter-Glo assay) (AID 624031); further: nearly all actives have a fitted effect of over 70% in size;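 on activity change, negative = cytotoxicity: cellular ATP luminescence as a viability measure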
Conditions: S16 rat Schwann cells viability, 24 h; series mostly up to 57.5 µM; activity change, negative = cytotoxicity: at the top concentration
Description: Charcot-Marie-Tooth-Association [CMTA]
National Center for Advancing Translational Sciences [NCATS]
Charcot-Marie-Tooth (CMT) disease was first characterized by Jean-Martin Charcot and Pierre Marie in France and, independently, by Howard Henry Tooth in England in 1886. CMT is one of the most common inherited neurological diseases, affecting approximately 1 in 2,500 Americans. […] The most prevalent type of CMT is known as CMT1A and caused by a duplication of the PMP22 gene which leads to over-expression of this protein. PMP22 is a glycosylated intrinsic membrane protein accounting for 2-5% of the myelin protein content, and its over-expression results in demyelination and subsequently axonal loss.
A pair of cellular transcription-based assays was developed in the S16 rat Schwann cell lines (Hai, M., et al., 2002) stably transfected with orthogonal reporters - firefly luciferase (Fluc) and beta-lactamase (beta-Lac) - whose expression is driven by an intronic regulatory element of the PMP22 gene (Jones, E.A., et al., 2011) to recapitulate endogenous expression of PMP22. A comprehensive library of approved drugs, the NCGC Pharmaceutical Collection (Huang, R., et al., 2011), was screened in the cross-validating platform of the orthogonal reporter assays to identify drug modulators inhibitory towards PMP22 expression.
A set of counter-screens was devised to address non-specific activity of the library. An ATP-dependent CellTiter-Glo assay (developed by Promega Corp) was utilized to control cell viability. In addition, biochemical Fluc enzyme assay was performed to assess direct inhibition of the Fluc enzymatic activity.
Hai, M., Muja, N., DeVries, G.H., Quarles, R.H. and Patel, P.I. Comparative analysis of Schwann cell lines as model systems for myelin gene transcription studies. J Neurosci Res, 2002. 69(4): pp 497-508
Huang, R., Southall, N., Wang, Y., Yasgar A., Shinn P., Jadhav, A. , Nguyen, D.-T. and Austin, C.P., The NCGC pharmaceutical collection: a comprehensive resource of clinically approved drugs enabling repurposing and chemical genomics. Sci Transl Med, 2011. 3(80): p. 80ps16.
Native S16 cells were seeded in white solid-bottom 1536 well plates at between 500-750 cells/6uL in DMEM medium containing 10% FBS, w/o phenol red. After overnight incubation at 37 degree Celsius/5% C02, 23 nL of compounds or DMSO were delivered to each well using a pin tool, followed by 24h-incubation at 37 degree Celsius/5% C02. Then one volume of CellTiter-Glo assay reagent (Promega) was added to each well for cell viability measured by a ViewLux plate reader (PerkinElmer). The % activity was determined by normalizing to the average readings from wells containing no cells relative to DMSO-treated cells (0% Activity). The concentration-effect curves were then classified based on curve quality (r2), response magnitude and degree of measured activity.
Potency means the concentration at half of the fitted maximal effect.

Row | SMILES | activity change, negative = cytotoxicity | Potency
1 | CC(C)CCON=O | 5.3% | 
2 | COc1ccc(OC)c(C(O)C(C)N)c1 (stereo not given) | 7.14% | 
3 | [Cl-].[Cl-].[Hg+2] |  | 2560 nM (active)
4 | CNC(=O)Oc1ccccc1C(=O)Nc1ccccc1 | -4.6% | 
5 | c1ccc2sc(SNC3CCCCC3)nc2c1 | 1.48% | 
6 | O=c1[nH]cc(N(CCCl)CCCl)c(=O)[nH]1 | -28.6% | 
7 | Oc1cccc[c]1[Hg][Cl] |  | 1280 nM (active)
8 | CCC(=O)O[C@@](Cc1ccccc1)(c1ccccc1)[C@@H](C)CN(C)C | -3.31% [at 25.7 µM] | 
9 | CCCCNCC(O)c1ccc(O)cc1 (stereo not given) | -0.963% | 
10 | Cc1sc2ccccc2c1CC1=NCCN1 | -6.06% | 
11 | O=[N+]([O-])c1cc(I)c(O)c(I)c1 | -2.77% | 
12 | S=C=S | -1.72% | 
13 | O=C(OCCN1CCCCC1)C(O)(c1ccccc1)c1ccccc1 | -18.8% | 
14 | O[C@H]1[C@H]2[C@H](O)CCCN2C[C@H]1O | 5.95% | 
15 | CCCCCl | 4.93% | 
16 | CC[N+](C)(CC)CCOC(=O)C(O)(c1ccccc1)c1ccccc1 | -0.19% | 
17 | CCC1(CC)C(=O)NC(=O)N(C)C1=O | -12.1% | 
18 | CC1CCC(C(C)C)C(OC(=O)c2ccccc2N)C1 (stereo not given) | -3.78% | 
19 | CNC(C)C(O)c1ccc(O)cc1 (stereo not given) | 3.81% | 
20 | O=C1CC[C@@]2(O)C3Cc4ccc(O)c5c4C2(CCN3CC2CC2)[C@H]1O5 (stereo not given in full) | 9.11% | 

Row | SMILES | activity change, negative = cytotoxicity | Potency
21 | NCC(O)c1cccc(O)c1 (stereo not given) | 7.98% | 
22 | ClCC1CO1 (stereo not given) | 5.31% | 
23 | C[N+]1(C)C2CCC1CC(OC(=O)c1c[nH]c3ccccc13)C2 (stereo not given) | 7.79% | 
24 | CNC(=O)OCC[N+](C)(C)C | 1.25% | 
25 | O=[N+]([O-])c1ccccc1 | 16.2% | 
26 | CCCC(=O)OC(C(Cl)(Cl)Cl)P(=O)(OC)OC (stereo not given) | 4.93% | 
27 | ClC1C(Cl)C(Cl)C(Cl)C(Cl)C1Cl (stereo not given) | 4.13% | 
28 | C=CCN1CC[C@]23c4c5ccc(O)c4O[C@H]2[C@@H](O)C=C[C@H]3[C@H]1C5 | 0% | 
29 | C=CCN1CCC23c4c5ccc(O)c4O[C@H]2C(=O)CC[C@@]3(O)C1C5 (stereo not given in full) | -4.37% | 
30 | O=c1[nH]c(=O)n(Cl)c(=O)n1Cl | -24% | 
31 | O=C(CCl)c1ccc(Oc2ccc(C(=O)CCl)cc2)cc1 | -9.22% | 
32 | CCC1(c2ccccc2)C(=O)NC(=O)N(C(=O)c2ccccc2)C1=O (stereo not given) | 0% | 
33 | CCC(N)Cc1c[nH]c2ccccc12 (stereo not given) | 0.458% | 
34 | C[C@H]1CCC[C@H](O)CCCCCc2cc(O)cc(O)c2C(=O)O1 | 14.8% | 
35 | COC([CH2][Hg])CNC(=O)c1ccccc1OCC(=O)O (stereo not given) | 0.892% | 
36 | C[N+]1(C)CCCCC1COC(=O)C(O)(c1ccccc1)c1ccccc1 (stereo not given) | -20.7% | 
37 | CN1C2CCC1CC(OC(c1ccccc1)c1ccc(Cl)cc1)C2 (stereo not given) |  | 20300 nM (active)
38 | c1csc(C2(N3CCCCC3)CCCCC2)c1 | -20.5% | 
39 | C=CCC1(C(C)CCC)C(=O)N=C(S)NC1=O (stereo not given) | -1.79% | 
40 | CC(Cc1ccccc1)NC=O (stereo not given) | -0.161% | 
